# Among all 38,000 compounds or so, about 1,200 (3.2%) showed an effect of 50% or more. The median lay at about -58%. Only a selection was taken, and strong results are over-represented in it overall.
# System: Plasmodium falciparum
# Experiment: Calibr Malaria Delayed Death Assay SOP
# Assay type: functional, organism-based
# Design: scale not given: in the data most compounds retested in dose-response had high values
# Settings: concentration 4.99e-06 (unit not given; other assays of the set use mol/L)
row,SMILES,Percent Effect
1,O=S(=O)(C1CC1)N1CC[C@H](OCC2CC2)[C@@H]1Cc1ccncc1,-74.15%
2,CC(OCC(F)(F)F)C(=O)N1CCOCC1 (centres undefined),-69.84%
3,Cc1cccc(CN2C[C@@H]3CCCO[C@@H]3[C@H](Nc3ccccn3)C2)n1,55.52%
4,CCn1nc2c(cc1=O)CN(Cc1nc(CCOC)no1)CC2,-158.3%
5,O=C(Cn1ccc2c(Cl)cccc21)N1CCCC1,-3.751%
6,COC(=O)c1c(C(F)(F)F)cnc(OC)c1Cl,-7.4%
7,O=C(O)C(F)(F)F.O=C(O)C(F)(F)F.c1cnc(N2CCCC3(CCN(c4ncccn4)C3)C2)nc1 (centres undefined),-228.4%
8,Cc1nc(CC(=O)N2CCCC(n3ccnc3C(C)C)C2)cs1 (centres undefined),-131%
9,O=C(NCc1ccco1)[C@H]1CC[C@@H]2[C@@H](CCN2c2ncccn2)O1.O=C(O)C(F)(F)F,-5.9%
10,NC(=O)NC(=O)CCN1CCCC1c1cccc2c1OCCO2 (centres undefined),22.71%
11,CO[C@H]1CCN(C2CCC2)[C@@H]2CN(Cc3ccncc3)C[C@H]12.O=C(O)C(F)(F)F.O=C(O)C(F)(F)F.O=C(O)C(F)(F)F,-45.55%
12,C[C@@H]1CN(C(=O)c2cc(Cn3ccc4ccccc43)[nH]n2)C[C@H](C)O1,-126.8%
13,CC(C)(C)OC(=O)N1CCCN(c2nnc(Br)s2)CC1,-110%
14,COc1ncc(C2(O)CCN(Cc3cccc(F)c3F)CC2)c(OC)n1.Cl,-65.3%
15,COc1ccc(C[C@H]2CN(Cc3ccoc3)CC[C@H]2OC)cc1.O=C(O)C(F)(F)F,74.09%
16,CC(NCC1CCN(CCO)CC1)c1cccc(Cl)c1 (centres undefined),84.07%
17,CC(C)NCc1cccnc1N1CCN(c2ccccn2)CC1,3.171%
18,CCOC(=O)c1cnn(-c2cc(Oc3ccccc3C)ncn2)c1N,-71.43%
19,COc1ccc(F)c(CN2CCCC3(CCN(C(=O)CSC)C3)C2)c1 (centres undefined),-70.9%
20,Cc1nc(CN2CCCC(NCc3ccc4c(c3)CCO4)C2)no1 (centres undefined),-110.8%
21,COc1ccc(Cl)cc1-c1nc(N)nc(N(C)C)n1,-104.8%
22,O=C(c1ccccc1Cl)N1CC[C@H](O)[C@@H](N2CCOCC2)CC1,-83.45%
23,COc1ccc2c(c1)C(NCCc1c(C)noc1C)CCCO2 (centres undefined),29.88%
24,CCC1(CC)CC(=O)N(CC(O)c2cc(F)ccc2F)C1=O (centres undefined),-120%
25,CCC(O)(CNCc1ncc[nH]1)c1ccc(Br)cc1 (centres undefined),65.85%
26,O=C(O)C(F)(F)F.O=C(O)C(F)(F)F.O=C(O)C(F)(F)F.c1cc(COC[C@]23COC[C@H]2CN(Cc2ccncc2)C3)ccn1,-128.8%

row,SMILES,Percent Effect
1,CCc1nc(N)nc(N2CCCC3(CCN(C)CC3)CC2)c1C,75.43%
2,Cc1cccc(CN2CCC3(CCCN(Cc4cnn(C)c4)C3)C2)n1.O=C(O)C(F)(F)F.O=C(O)C(F)(F)F (centres undefined),-27.4%
3,Clc1cccc(C(NCc2ncc[nH]2)c2ccccn2)c1 (centres undefined),86.37%
4,COc1ncccc1CNC(=O)C1=NN(c2ccccc2)C(=O)CN1,-51.2%
5,COc1ccc(CNCCC(=O)N2CCc3sccc3C2)cc1O,34.01%
6,CCc1ccc(NC(=O)N2C[C@H]3C[C@H](C(=O)NC(C)C)[C@@H](C2)O3)cc1,25.32%
7,CN(C)CCNCC1COCc2c(-c3ccnn3C)nnn2C1 (centres undefined),-61.69%
8,CN(Cc1cc2cc(F)ccc2[nH]1)c1cc(C2CCCNC2)ncn1 (centres undefined),83.71%
9,CN(C)CCO[C@H]1CN(C(=O)c2ccc(C#N)cc2)[C@@H]2COC[C@H]12,-51.41%
10,Cc1ncnc2c1CCN(CC(=O)N(C)C)CC2.O=C(O)C(F)(F)F,-30.27%
11,Cc1cc(C[C@@H]2CCC[C@H]2NCc2ccccc2C)on1.O=C(O)CC(O)(CC(=O)O)C(=O)O,63.44%
12,NCCC(Cc1ccccc1)c1ccco1 (centres undefined),83.75%
13,O=C(C1CCCC1)N1CCC(c2n[nH]c3nccnc23)CC1,-90.69%
14,COc1cc2c(cc1CNC(=O)C(C)n1ccnc1C(C)C)CCC2 (centres undefined),59.1%
15,Clc1ccccc1C1(c2ccnc(C3CCCC3)n2)CCNCC1,82.68%
16,COCC[C@]1(O)CCN(Cc2nc(C(C)C)cs2)C[C@H]1C,-100.7%
17,O=C(NCCN1CCCCC1)c1nc(-c2cccc3[nH]ccc23)no1,15.88%
18,CC(C)c1cc(C(=O)NC2CCN(CC(N)=O)CC2)nn1C(C)(C)C,-153%
19,Cl.N[C@@H](Cc1ccccc1)c1nnc(S(=O)(=O)Cc2ccc(Cl)cc2)o1,-112.8%
20,Cc1nc(N)ccc1CC1COc2ccccc2C1 (centres undefined),39.32%
21,CCc1ncc(C(=O)N(C)CCc2nc3cc(OC)ccc3[nH]2)cn1,-128%
22,Cc1nnc(NC(=O)NCCCN2CCC(C(N)=O)CC2)s1,-23.13%
23,Cc1cc(NC(=O)N2CCCC2C(C)(C)O)c2ncccc2c1 (centres undefined),-22.81%
24,c1cncc(N2CCOC3(CCCN(c4nncs4)C3)C2)c1 (centres undefined),-13.46%
25,O=C(CCC(=O)NCc1cccc(Br)c1)NCCN1CCCC1,-111.7%
26,CCC[C@H]1CN(Cc2cc(C)no2)C[C@@H]1NC(=O)C1(COC)CCC1,-58.42%

row,SMILES,Percent Effect
1,CSCCCN1CCN(c2ccc(Cl)cn2)CC1,28.74%
2,O=C(NCC1CCOCC1)c1cc(-c2ccc3c(c2)CCO3)n[nH]1,-4.569%
3,CN1CCN(S(=O)(=O)c2cccc(C#N)c2)c2ccc(F)cc21,-39.03%
4,CN(Cc1ncc(C(C)(C)C)o1)C1CCCN(c2cccnn2)C1 (centres undefined),-55.67%
5,O=C(CCn1ccc2ccc(Br)cc21)/N=c1\[nH]nc(C2CCCO2)s1 (centres undefined),-91.4%
6,CCc1cnc(N)nc1NCCC(=O)NC1CCCCC1,-82.55%
7,CNCC(=O)N1CCCC1c1cncc(Oc2ccc(F)cc2)n1.Cl (centres undefined),68.33%
8,O=C1CC2(CCSC2)C(=O)N1Cc1coc(-c2ccccc2)n1 (centres undefined),-69.36%
9,Cc1ccccc1CN1CCC(NCC2CNc3ccnn3C2)CC1 (centres undefined),66.35%
10,COc1ccccc1N1CCC(NCc2c(C)noc2C)C1 (centres undefined),24.81%
11,CCC(=O)Nc1cccc(OCC(=O)N(C)CCCC2CCCO2)c1 (centres undefined),-128%
12,Cc1n[nH]c(C)c1-c1cc(-c2ccc[nH]2)nc(N)c1C#N,-191.7%
13,CN(C)c1cc(CNC(=O)c2n[nH]c(=O)c3ccccc23)ccn1,-121.9%
14,O=C(CCc1nnc2ccccn2c1=O)NCc1ccco1,-46.43%
15,CC(CNS(=O)(=O)c1cccc(Cl)c1)N1CCN(C)CC1 (centres undefined),77.12%
16,Cc1ccc(N2CCC3(CCN(Cc4nccs4)CC3)CC2)nn1,-7.428%
17,O=C(O)C(F)(F)F.O=C(c1ccncc1F)N1CC[C@@H]2CN(c3ncccn3)CCO[C@@H]2C1,-33.14%
18,CCSc1cc(C(=O)NC2CCN(C(=O)c3ccncc3)CC2)ccn1,-119%
19,Cc1ccc(CNC(=O)CNCC2CCN(CCO)CC2)s1,-48.54%
20,CCn1nc(C)c2ccn(CC(=O)NCCN3CCCCC3)c(=O)c21,-46.75%
21,COCc1cn([C@@H]2c3ccccc3C3(CCNCC3)[C@H]2O)nn1,-27.47%
22,CCC[C@H]1CN(S(=O)(=O)c2cc(C)ccc2F)C[C@@H]1N,52.25%
23,CN(Cc1ccccc1OC(F)(F)F)C(=O)C1CC1,-112.4%
24,CC(C)[C@H](CO)Nc1nccc(-c2c[nH]nc2-c2ccncc2)n1,83.09%
25,CCC(C)N(Cc1c[nH]c(C)n1)Cc1ccccc1Cl (centres undefined),47.84%
26,CN1CCN(CC(NCc2cccc(O)c2)c2ccccc2)CC1 (centres undefined),-102.1%

row,SMILES,Percent Effect
1,N#Cc1c(CN2CCCC2Cn2cccn2)cn2ccccc12 (centres undefined),-64.03%
2,COc1cc(F)ccc1-c1cc(N)ccn1,50.95%
3,O=C(c1cccnc1)N1CCC2(CC1)CCN(Cc1ccccn1)C2=O,-24.21%
4,O=C(O)C(F)(F)F.O=C(O)C(F)(F)F.O=C(O)CN1CCC(F)(F)C2(CCN(c3ccccn3)C2)C1 (centres undefined),-82.81%
5,O=C(CO)N1CCC(F)(F)C2(CCN(c3ccccc3)C2)C1.O=C(O)C(F)(F)F (centres undefined),-34.49%
6,CC(c1ccc(Cl)cc1)N1CCN(CCS(C)(=O)=O)CC1 (centres undefined),-44.52%
7,CCN(CC)CCn1cnc(-c2ccccc2)c1-c1cnc(C)s1,52.89%
8,Cn1cc(CN2CCC3(CC2)CCN(C(=O)c2cscn2)C3)cn1.O=C(O)C(F)(F)F,-97.69%
9,Cc1nn(C)cc1-c1ccnc(N2CCCN(CC(C)C)CC2)n1,-23.38%
10,CC(=O)N(C)CC(=O)NC(C)c1ccc(OCCC(C)C)cc1 (centres undefined),-42.24%
11,CS(=O)(=O)N1CCOCC2(CCN(C(=O)c3ccncc3)CC2)C1.O=C(O)C(F)(F)F,-27.09%
12,CN(Cc1ccco1)[C@@H]1CN(CC2CCOCC2)C[C@@H]2CCCO[C@@H]21.O=C(O)C(F)(F)F.O=C(O)C(F)(F)F,11.5%
13,O=C(O)C(F)(F)F.c1cnc(N2C[C@@H]3COC[C@]3(COCC3CCCC3)C2)nc1,-62.66%
14,COc1ccc(F)c(CN2CCCC(O)(CNC3CCCCC3)C2=O)c1 (centres undefined),69.02%
15,COc1cc2c(cc1CNC(=O)C(C)n1ccnc1C(C)C)OCCO2 (centres undefined),8.922%
16,CC(C)N1CCC2(CC1)CC(NS(C)(=O)=O)c1ccccc1O2.O=C(O)C(F)(F)F (centres undefined),-16.02%
17,CC(CNC(=O)C1(c2ccc(F)cc2)CC1)CN1CCCC1=O (centres undefined),8.838%
18,c1ccc2sc(N3CCC4(CCCN4Cc4ncc[nH]4)CC3)nc2c1,19.28%
19,CN(C)[C@H]1CCCCN(C(=O)COCc2nc3cc(F)ccc3[nH]2)C1,-11.74%
20,COc1ccc(F)cc1CN1CCCC1Cn1nc(C)nc1C (centres undefined),-22.72%
21,Cn1cc(NS(=O)(=O)CC2CCCCO2)cn1 (centres undefined),-113.3%
22,CCOCC(O)CN1CCN(C(=O)c2ccccc2Cl)CC1 (centres undefined),-98.46%
23,COc1ccc(Cn2nnnc2SCC2CCCN(C)C2)cc1 (centres undefined),58.9%
24,CCN1CCCC(O)(CNCc2ccc3c(c2)OCO3)C1 (centres undefined),14.07%
25,Cc1cccc(C)c1OCCCN1CCN(CC2CCCO2)CC1 (centres undefined),11.15%
26,c1csc(C(CNCc2cccc3c2OCO3)N2CCOCC2)c1 (centres undefined),39.98%
